# From PMC7862700, “An all-to-all approach to the identification of sequence-specific readers for epigenetic DNA modifications on cytosine”
# Legend:
# Experiment in all cases: DAPPL (digital affinity profiling via proximity ligation, sequencing); 10 mM Tris-HCl pH 7.5, 50 mM NaCl, 1 mM DTT, 4% glycerol, room temperature, 30 min; GST-TFs on glutathione beads, 16-mer random dsDNA library, 0.1% formaldehyde crosslink after washing; high values mean tight binding
# FEV = target: T1, FEV (Homo sapiens, UniProt Q99581 1-238); details: protein: recombinant; tags: N-terminal GST; dsDNA, one strand shown
# T1 sequence: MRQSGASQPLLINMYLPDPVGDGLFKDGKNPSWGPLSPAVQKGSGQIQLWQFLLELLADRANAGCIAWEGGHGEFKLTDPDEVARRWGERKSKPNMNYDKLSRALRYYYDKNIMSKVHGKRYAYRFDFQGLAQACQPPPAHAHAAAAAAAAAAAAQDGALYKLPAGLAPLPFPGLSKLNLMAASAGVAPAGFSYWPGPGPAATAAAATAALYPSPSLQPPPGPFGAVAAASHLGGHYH
# How it was run: (§1)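 Sequencing on an Illumina NextSeq500 followed washing, crosslinking with 0.1% formaldehyde, proximity ligation (BsaI/T4 ligase, 1 h, 37 °C) and PCR amplification of pools that had been incubated for 30 min at room temperature with 200 nmole of a random double-stranded 16-mer DNA library in Tris/NaCl/DTT/glycerol buffer. Each pool held DNA-barcoded human transcription factors, expressed in yeast as GST fusions and captured on glutathione beads, plus a tag-only sample. Binding signal is a hexamer's read frequency for a factor divided by its frequency in the tag-only sample.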
# ETV5 = ETV5 (Homo sapiens, UniProt P41161 1-510); details: protein: recombinant; tags: N-terminal GST; dsDNA, one strand shown
# How it was run: as §1
# HSF1 = HSF1 (Homo sapiens, UniProt Q00613 1-529); details: protein: recombinant; tags: N-terminal GST; chain copies: 3; dsDNA, one strand shown
# How it was run: as §1
# SPIC = target: T2, SPIC (Homo sapiens, UniProt Q8N5J4 1-248); details: protein: recombinant; tags: N-terminal GST; dsDNA, one strand shown
# T2 sequence: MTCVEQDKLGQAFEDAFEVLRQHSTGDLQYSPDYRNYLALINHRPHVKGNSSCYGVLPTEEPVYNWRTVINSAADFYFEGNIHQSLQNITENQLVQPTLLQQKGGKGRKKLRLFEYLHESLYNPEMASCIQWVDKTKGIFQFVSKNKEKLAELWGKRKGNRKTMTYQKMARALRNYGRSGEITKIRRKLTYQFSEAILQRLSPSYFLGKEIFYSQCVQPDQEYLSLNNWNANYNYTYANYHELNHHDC
# How it was run: as §1
# ELF4 = ELF4 (Homo sapiens, UniProt Q99607 1-663); details: protein: recombinant; tags: N-terminal GST; dsDNA, one strand shown
# How it was run: as §1
# ELK4 = target: T3, ELK4 (Homo sapiens, UniProt P28324-2 1-405); details: protein: recombinant; tags: N-terminal GST; dsDNA, one strand shown
# T3 sequence: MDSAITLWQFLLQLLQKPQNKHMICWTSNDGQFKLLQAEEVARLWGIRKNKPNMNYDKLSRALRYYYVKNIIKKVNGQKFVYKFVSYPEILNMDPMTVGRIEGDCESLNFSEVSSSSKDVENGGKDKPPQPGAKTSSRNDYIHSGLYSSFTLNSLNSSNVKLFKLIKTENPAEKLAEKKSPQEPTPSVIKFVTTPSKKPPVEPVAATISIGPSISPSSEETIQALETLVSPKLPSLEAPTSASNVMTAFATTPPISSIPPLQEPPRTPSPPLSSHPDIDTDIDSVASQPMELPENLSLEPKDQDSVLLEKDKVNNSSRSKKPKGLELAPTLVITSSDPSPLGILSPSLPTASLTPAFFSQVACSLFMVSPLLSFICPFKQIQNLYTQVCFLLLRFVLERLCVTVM
# How it was run: as §1
# ETV2 = target: T4, ETV2 (Homo sapiens, UniProt O00321 1-342); details: protein: recombinant; tags: N-terminal GST; dsDNA, one strand shown
# T4 sequence: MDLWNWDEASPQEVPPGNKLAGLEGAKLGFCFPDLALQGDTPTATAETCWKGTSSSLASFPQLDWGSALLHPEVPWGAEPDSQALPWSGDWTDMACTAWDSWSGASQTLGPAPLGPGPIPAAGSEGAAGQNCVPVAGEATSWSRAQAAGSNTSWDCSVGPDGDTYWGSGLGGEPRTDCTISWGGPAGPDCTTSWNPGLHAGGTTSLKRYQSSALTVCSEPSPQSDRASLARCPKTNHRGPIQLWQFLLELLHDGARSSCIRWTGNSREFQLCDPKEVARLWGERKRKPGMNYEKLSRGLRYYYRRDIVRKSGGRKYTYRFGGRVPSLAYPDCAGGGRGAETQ
# How it was run: as §1
# ELF3 = target: T5, ELF3 (Homo sapiens, UniProt P78545 1-371); details: protein: recombinant; tags: N-terminal GST; dsDNA, one strand shown
# T5 sequence: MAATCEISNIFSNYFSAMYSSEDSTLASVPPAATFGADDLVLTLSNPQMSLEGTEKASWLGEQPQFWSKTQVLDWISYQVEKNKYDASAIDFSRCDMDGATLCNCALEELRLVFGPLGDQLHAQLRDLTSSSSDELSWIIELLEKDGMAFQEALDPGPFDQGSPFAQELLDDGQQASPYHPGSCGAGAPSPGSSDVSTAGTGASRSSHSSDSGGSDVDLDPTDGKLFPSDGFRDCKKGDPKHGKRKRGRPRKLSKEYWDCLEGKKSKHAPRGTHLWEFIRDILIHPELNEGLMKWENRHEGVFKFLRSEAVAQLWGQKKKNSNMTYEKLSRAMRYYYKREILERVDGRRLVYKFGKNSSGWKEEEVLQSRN
# How it was run: as §1
# CRX = CRX (Homo sapiens, UniProt O43186 1-299); details: protein: recombinant; tags: N-terminal GST; dsDNA, one strand shown
# How it was run: as §1
# ETV1 = ETV1 (Homo sapiens, UniProt P50549 1-477); details: protein: recombinant; tags: N-terminal GST; dsDNA, one strand shown
# How it was run: as §1
# ERF = target: T6, ERF (Homo sapiens, UniProt P50548 1-548); details: protein: recombinant; tags: N-terminal GST; dsDNA, one strand shown
# T6 sequence: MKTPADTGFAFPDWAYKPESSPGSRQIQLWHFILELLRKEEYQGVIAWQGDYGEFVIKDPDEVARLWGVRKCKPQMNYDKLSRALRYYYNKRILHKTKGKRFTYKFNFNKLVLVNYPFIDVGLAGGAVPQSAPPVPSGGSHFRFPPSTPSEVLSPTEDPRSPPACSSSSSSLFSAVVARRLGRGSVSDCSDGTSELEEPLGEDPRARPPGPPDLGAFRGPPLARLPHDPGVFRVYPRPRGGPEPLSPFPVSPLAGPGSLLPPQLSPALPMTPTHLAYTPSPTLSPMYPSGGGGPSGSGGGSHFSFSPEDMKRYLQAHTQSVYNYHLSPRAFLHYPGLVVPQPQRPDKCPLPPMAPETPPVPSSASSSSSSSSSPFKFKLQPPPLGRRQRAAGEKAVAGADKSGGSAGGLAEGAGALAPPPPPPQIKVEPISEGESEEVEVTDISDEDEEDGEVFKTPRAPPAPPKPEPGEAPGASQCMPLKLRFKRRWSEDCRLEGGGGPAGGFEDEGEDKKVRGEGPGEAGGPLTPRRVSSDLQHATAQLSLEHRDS
# How it was run: as §1
# ETV3L = target: T7, ETV3L (Homo sapiens, UniProt Q6ZN32 1-361); details: protein: recombinant; tags: N-terminal GST; dsDNA, one strand shown
# T7 sequence: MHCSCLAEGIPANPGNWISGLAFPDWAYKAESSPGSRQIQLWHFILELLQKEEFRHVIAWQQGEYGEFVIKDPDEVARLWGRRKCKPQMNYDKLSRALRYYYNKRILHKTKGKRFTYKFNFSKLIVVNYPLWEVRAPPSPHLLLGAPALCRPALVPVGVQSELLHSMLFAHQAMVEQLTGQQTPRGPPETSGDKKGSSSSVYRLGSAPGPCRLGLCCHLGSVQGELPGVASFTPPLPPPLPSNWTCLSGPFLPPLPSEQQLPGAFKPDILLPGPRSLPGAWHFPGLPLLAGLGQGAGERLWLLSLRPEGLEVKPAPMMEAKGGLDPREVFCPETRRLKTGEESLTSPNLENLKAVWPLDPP
# How it was run: as §1
# ETS2 = target: T8, ETS2 (Homo sapiens, UniProt P15036 1-469); details: protein: recombinant; tags: N-terminal GST; dsDNA, one strand shown
# T8 sequence: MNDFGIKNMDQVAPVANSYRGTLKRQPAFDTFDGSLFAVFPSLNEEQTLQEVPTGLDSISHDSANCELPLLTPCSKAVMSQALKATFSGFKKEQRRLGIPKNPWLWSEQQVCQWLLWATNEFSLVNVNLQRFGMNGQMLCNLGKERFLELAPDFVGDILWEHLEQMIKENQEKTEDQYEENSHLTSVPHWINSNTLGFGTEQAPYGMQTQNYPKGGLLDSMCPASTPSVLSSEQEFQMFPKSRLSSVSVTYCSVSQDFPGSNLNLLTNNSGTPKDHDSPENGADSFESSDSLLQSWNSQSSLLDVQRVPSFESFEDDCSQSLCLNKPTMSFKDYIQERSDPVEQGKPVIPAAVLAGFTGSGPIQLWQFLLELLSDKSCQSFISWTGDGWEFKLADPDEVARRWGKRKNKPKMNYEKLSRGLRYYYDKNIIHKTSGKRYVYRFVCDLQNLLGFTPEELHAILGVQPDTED
# How it was run: as §1
# SPDEF = target: T9, SPDEF (Homo sapiens, UniProt O95238 1-335); details: protein: recombinant; tags: N-terminal GST; dsDNA, one strand shown
# T9 sequence: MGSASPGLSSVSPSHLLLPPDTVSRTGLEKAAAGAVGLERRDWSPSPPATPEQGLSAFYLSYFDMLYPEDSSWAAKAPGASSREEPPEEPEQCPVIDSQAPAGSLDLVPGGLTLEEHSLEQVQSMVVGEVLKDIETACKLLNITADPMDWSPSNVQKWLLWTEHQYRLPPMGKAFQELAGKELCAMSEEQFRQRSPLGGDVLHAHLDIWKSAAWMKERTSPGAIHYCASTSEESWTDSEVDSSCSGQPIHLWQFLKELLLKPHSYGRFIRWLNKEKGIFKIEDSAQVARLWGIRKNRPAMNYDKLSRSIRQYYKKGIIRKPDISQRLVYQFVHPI
# How it was run: as §1
# ETV7 = target: T10, ETV7 (Homo sapiens, UniProt Q9Y603 1-341); details: protein: recombinant; tags: N-terminal GST; dsDNA, one strand shown
# T10 sequence: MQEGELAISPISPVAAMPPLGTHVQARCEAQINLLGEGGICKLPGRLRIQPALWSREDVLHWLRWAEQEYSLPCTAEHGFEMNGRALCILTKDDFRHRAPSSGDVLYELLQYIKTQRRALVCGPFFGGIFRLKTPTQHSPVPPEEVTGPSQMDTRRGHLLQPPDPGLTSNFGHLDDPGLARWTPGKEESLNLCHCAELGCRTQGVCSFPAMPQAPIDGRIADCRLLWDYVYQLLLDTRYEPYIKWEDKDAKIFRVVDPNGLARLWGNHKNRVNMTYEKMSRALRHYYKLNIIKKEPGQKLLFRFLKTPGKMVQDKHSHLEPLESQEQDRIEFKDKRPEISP
# How it was run: as §1
# ELF5 = target: T11, ELF5 (Homo sapiens, UniProt Q9UKW6-2 1-255); details: protein: recombinant; tags: N-terminal GST; dsDNA, one strand shown
# T11 sequence: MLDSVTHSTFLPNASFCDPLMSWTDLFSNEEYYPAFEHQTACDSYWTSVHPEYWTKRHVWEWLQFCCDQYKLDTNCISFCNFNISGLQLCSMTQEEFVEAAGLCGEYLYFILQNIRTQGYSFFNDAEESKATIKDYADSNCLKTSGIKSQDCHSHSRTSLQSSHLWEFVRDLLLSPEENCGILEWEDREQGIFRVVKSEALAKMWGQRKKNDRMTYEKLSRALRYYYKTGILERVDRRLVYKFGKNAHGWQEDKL
# How it was run: as §1
# ETV3 = target: T12, ETV3 (Homo sapiens, UniProt P41162-2 1-143); details: protein: recombinant; tags: N-terminal GST; dsDNA, one strand shown
# T12 sequence: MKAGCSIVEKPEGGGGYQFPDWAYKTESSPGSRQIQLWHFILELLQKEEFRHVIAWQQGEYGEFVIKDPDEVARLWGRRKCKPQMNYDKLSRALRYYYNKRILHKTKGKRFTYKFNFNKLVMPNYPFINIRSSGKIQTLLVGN
# How it was run: as §1
# ETV6 = ETV6 (Homo sapiens, UniProt P41212 1-452); details: protein: recombinant; tags: N-terminal GST; dsDNA, one strand shown
# How it was run: as §1
# ETV5, sequence (P41161 whole entry): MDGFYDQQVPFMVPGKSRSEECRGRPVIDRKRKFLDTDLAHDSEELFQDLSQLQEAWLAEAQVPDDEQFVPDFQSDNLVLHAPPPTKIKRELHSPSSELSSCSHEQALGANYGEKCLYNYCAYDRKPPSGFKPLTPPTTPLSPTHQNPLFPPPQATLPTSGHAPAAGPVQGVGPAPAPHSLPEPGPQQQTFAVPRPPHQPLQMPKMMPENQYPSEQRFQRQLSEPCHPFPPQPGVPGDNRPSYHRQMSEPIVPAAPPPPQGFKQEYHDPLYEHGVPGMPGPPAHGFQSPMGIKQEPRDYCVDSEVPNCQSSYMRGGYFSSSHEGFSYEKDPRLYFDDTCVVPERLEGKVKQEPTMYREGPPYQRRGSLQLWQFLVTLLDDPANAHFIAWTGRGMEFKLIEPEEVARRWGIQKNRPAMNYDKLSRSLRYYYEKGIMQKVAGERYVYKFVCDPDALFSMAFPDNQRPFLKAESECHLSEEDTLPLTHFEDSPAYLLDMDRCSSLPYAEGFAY
# HSF1, sequence (Q00613 whole entry): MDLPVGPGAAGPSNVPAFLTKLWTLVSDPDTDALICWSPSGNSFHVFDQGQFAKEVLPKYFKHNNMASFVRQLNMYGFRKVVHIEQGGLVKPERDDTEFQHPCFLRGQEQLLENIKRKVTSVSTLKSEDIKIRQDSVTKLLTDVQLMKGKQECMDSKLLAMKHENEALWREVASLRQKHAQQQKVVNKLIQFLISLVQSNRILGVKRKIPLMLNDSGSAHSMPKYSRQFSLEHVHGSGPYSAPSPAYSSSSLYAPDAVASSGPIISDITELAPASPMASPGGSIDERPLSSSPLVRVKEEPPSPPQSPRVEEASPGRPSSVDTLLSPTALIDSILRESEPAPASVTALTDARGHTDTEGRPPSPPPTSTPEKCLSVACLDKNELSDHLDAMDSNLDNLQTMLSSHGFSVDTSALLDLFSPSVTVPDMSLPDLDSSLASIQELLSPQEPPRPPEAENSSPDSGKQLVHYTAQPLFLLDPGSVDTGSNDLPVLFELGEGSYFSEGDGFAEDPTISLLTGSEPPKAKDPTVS
# ETV1, sequence (P50549 whole entry): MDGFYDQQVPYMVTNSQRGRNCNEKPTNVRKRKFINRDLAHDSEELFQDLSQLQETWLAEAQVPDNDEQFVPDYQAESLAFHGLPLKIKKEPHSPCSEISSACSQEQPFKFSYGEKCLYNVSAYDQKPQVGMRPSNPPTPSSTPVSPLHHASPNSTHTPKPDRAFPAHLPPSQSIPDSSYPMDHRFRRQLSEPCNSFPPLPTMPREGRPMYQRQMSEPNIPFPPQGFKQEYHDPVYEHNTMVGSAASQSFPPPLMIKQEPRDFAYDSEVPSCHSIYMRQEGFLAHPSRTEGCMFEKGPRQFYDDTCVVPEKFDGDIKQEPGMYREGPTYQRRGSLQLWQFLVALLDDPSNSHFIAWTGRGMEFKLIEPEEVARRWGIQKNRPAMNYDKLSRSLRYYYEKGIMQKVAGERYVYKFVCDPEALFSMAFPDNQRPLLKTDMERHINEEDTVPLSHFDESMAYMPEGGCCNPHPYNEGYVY
# ETV6, sequence (P41212 whole entry): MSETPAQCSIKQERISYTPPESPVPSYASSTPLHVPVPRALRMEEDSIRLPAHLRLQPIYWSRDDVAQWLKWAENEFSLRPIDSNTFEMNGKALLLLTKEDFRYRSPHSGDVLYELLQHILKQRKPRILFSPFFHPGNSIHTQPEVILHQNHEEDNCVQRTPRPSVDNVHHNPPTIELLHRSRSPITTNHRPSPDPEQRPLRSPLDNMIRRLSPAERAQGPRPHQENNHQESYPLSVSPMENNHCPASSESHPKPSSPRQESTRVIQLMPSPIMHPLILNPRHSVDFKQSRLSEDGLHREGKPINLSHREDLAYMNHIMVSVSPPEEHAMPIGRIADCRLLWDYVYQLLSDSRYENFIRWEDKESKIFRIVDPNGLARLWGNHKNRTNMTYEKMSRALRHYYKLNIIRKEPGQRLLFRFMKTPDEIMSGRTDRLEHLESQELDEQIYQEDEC
# CRX, sequence (O43186 whole entry): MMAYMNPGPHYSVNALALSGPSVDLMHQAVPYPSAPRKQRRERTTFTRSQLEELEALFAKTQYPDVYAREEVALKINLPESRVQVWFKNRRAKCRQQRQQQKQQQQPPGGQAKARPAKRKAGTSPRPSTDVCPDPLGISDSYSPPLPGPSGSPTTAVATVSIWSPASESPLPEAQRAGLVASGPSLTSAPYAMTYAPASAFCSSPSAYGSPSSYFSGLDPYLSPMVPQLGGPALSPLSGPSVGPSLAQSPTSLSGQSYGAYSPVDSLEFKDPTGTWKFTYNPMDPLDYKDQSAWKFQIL
# ELF4, sequence (Q99607 whole entry): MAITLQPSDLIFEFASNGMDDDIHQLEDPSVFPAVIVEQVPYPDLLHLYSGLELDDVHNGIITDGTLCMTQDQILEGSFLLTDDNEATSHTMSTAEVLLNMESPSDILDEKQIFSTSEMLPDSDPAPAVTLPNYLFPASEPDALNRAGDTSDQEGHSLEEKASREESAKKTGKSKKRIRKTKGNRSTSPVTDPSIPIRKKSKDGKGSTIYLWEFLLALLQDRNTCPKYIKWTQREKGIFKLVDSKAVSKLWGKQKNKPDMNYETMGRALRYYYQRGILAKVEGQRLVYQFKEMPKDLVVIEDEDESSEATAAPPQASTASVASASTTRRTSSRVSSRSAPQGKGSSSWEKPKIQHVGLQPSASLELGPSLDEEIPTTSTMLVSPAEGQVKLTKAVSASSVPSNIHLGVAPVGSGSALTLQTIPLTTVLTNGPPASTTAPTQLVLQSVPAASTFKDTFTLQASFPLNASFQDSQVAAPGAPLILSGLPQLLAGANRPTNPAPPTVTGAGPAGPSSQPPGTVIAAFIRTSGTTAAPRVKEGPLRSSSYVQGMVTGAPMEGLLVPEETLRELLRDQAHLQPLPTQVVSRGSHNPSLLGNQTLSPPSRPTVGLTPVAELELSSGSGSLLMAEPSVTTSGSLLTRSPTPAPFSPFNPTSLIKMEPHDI
sequence,measurement,setting,value
ATTTTC,binding signal,FEV,"1.35 fold enrichment (6-mer frequency, TF over GST control)"
same,binding signal,ETV5,"1.44 fold enrichment (6-mer frequency, TF over GST control)"
same,binding signal,HSF1,"2.04 fold enrichment (6-mer frequency, TF over GST control)"
same,binding signal,SPIC,"1.44 fold enrichment (6-mer frequency, TF over GST control)"
same,binding signal,ELF4,"1.64 fold enrichment (6-mer frequency, TF over GST control)"
same,binding signal,ELK4,"1.5 fold enrichment (6-mer frequency, TF over GST control)"
same,binding signal,ETV2,"1.63 fold enrichment (6-mer frequency, TF over GST control)"
same,binding signal,ELF3,"1.48 fold enrichment (6-mer frequency, TF over GST control)"
same,binding signal,CRX,"1.67 fold enrichment (6-mer frequency, TF over GST control)"
same,binding signal,ETV1,"1.4 fold enrichment (6-mer frequency, TF over GST control)"
same,binding signal,ERF,"1.38 fold enrichment (6-mer frequency, TF over GST control)"
same,binding signal,ETV3L,"1.42 fold enrichment (6-mer frequency, TF over GST control)"
same,binding signal,ETS2,"1.43 fold enrichment (6-mer frequency, TF over GST control)"
same,binding signal,SPDEF,"1.34 fold enrichment (6-mer frequency, TF over GST control)"
same,binding signal,ETV7,"1.39 fold enrichment (6-mer frequency, TF over GST control)"
same,binding signal,ELF5,"1.61 fold enrichment (6-mer frequency, TF over GST control)"
same,binding signal,ETV3,"1.42 fold enrichment (6-mer frequency, TF over GST control)"
same,binding signal,ETV6,"1.43 fold enrichment (6-mer frequency, TF over GST control)"
